# The entries come from a sample that favours the strongest signals as a whole.
# B1: Pa IMPa (Pseudomonas aeruginosa), Q9I5W4 (protein)
# chain: MSLSTTAFPSLQGENMSRSPIPRHRALLAGFCLAGALSAQAATQEEILDAALVSGDSSQLTDSHLVALRLQQQVERIRQTRTQLLDGLYQNLSQAYDPGAASMWVLPANPDNTLPFLIGDKGRVLASLSLEAGGRGLAYGTNVLTQLSGTNAAHAPLLKRAVQWLVNGDPGAATAKDFKVSVVGVDKTAALNGLKSAGLQPADAACNALTDASCASTSKLLVLGNGASAASLSATVRARLQAGLPILFVHTNGWNQSSTGQQILAGLGLQEGPYGGNYWDKDRVPSSRTRTRSVELGGAYGQDPALVQQIVDGSWRTDYDWSKCTSYVGRTTCDDVPGLSDFSKRVDVLKGALDAYNQKAQNLFALPGTTSLRLWLLWADAVRQNIRYPMDKAADTARFQETFVADAIVGYVREAGAAQKELGSYAGQRQQSMPVSGSEETLTLTLPSAQGFTAIGRMAAPGKRLSIRIEDAGQASLAVGLNTQRIGSTRLWNTRQYDRPRFLKSPDIKLQANQSVALVSPYGGLLQLVYSGATPGQTVTVKVTGAASQPFLDIQPGEDSSQAIADFIQALDADKADWLEIRSGSVEVHAKVEKVRGSIDKDYGGDVQRFIRELNEVFIDDAYTLAGFAIPNQAKTPAIQQECAARGWDCDSETLHKLPGTQHINVDQYAQCGGGCSGNPYDQTWGLNPRGWGESHELGHNLQVNRLKVYGGRSGEISNQIFPLHKDWRVLREFGQNLDDTRVNYRNAYNLIVAGRAEADPLAGVYKRLWEDPGTYALNGERMAFYTQWVHYWADLKNDPLQGWDIWTLLYLHQRQVDKSDWDANKAALGYGTYAQRPGNSGDASSTDGNDNLLLGLSWLTQRDQRPTFALWGIRTSAAAQAQVAAYGFAEQPAFFYANNRTNEYSTVKLLDMSQGSPAWPFP
# Assays:
# Experiment in all cases: glycan array binding signal (z-score within array); higher = stronger binding
# Conditions in all cases: glycan notation: IUPAC condensed, linker removed
# [1] = target: Fuc(a1-2)Gal(b1-3)GlcNAc
# Method in brief: (§1)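 Glycan array data came from 3228 arrays in the Consortium for Functional Glycomics database, and only arrays with an available protein sequence were kept. Glycan names were put into IUPAC-condensed notation, and columns mapping to the same glycan were averaged. The binding signal is a within-array Z-score, averaged across arrays of one protein sequence run at different concentrations or buffers and across linkers. A negative Z-score can be read as non-binding.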
# [2] = target: Fuc(a1-2)Gal(b1-3)GlcNAc6S
# Method in brief: as §1
# [3] = target: Fuc(a1-2)Gal(b1-3)[Fuc(a1-4)]GlcNAc
# Method in brief: as §1
# [4] = target: Fuc(a1-2)Gal6S(b1-3)GlcNAc
# Method in brief: as §1
# [5] = target: Fuc(a1-2)Gal6S(b1-3)GlcNAc6S
# Method in brief: as §1
# [6] = target: Fuc(a1-2)[GalNAc(a1-3)]Gal(b1-3)GlcNAc(b1-3)GalNAc
# Method in brief: as §1
# [7] = target: Fuc(a1-3)[Gal(b1-4)]GlcNAc6S
# Method in brief: as §1
# [8] = target: Fuc(a1-3)[Gal3S(b1-4)]Glc
# Method in brief: as §1
# [9] = target: Fuc(a1-3)[Gal3S(b1-4)]GlcNAc
# Method in brief: as §1
# [10] = target: Gal(a1-3)Gal
# Method in brief: as §1
# [11] = target: Gal(a1-3)Gal(b1-3)GlcNAc(b1-2)Man
# Method in brief: as §1
# [12] = target: Gal(b1-2)Gal
# Method in brief: as §1
# [13] = target: Gal(b1-3)GlcNAc(a1-3)Gal(b1-4)GlcNAc
# Method in brief: as §1
# [14] = target: Gal(b1-3)GlcNAc(b1-2)[Gal(b1-3)GlcNAc(b1-6)]Man(a1-6)[Gal(b1-3)GlcNAc(b1-2)Man(a1-3)]Man(b1-4)GlcNAc(b1-4)GlcNAc
# Method in brief: as §1
# [15] = target: Gal(b1-3)GlcNAc(b1-3)Gal(b1-4)Glc
# Method in brief: as §1
# [16] = target: Gal(b1-3)GlcNAc(b1-3)Gal(b1-4)GlcNAc(b1-2)[Gal(b1-3)GlcNAc(b1-3)Gal(b1-4)GlcNAc(b1-6)]Man(a1-6)[Gal(b1-3)GlcNAc(b1-3)Gal(b1-4)GlcNAc(b1-2)Man(a1-3)]Man(b1-4)GlcNAc(b1-4)[Fuc(a1-6)]GlcNAc
# Method in brief: as §1
# [17] = target: Gal(b1-4)GlcNAc(b1-2)Man(a1-3)[Gal(b1-4)GlcNAc(b1-2)Man(a1-6)][GlcNAc(b1-4)]Man(b1-4)GlcNAc(b1-4)[Fuc(a1-6)]GlcNAc
# Method in brief: as §1
# [18] = target: Gal(b1-4)GlcNAc(b1-3)Gal(b1-4)GlcNAc(b1-3)Gal(b1-4)GlcNAc
# Method in brief: as §1
# [19] = target: Gal(b1-4)GlcNAc(b1-3)Gal(b1-4)GlcNAc(b1-3)Gal(b1-4)GlcNAc(b1-3)Gal(b1-4)GlcNAc(b1-3)Gal(b1-4)GlcNAc(b1-2)Man(a1-3)[Gal(b1-4)GlcNAc(b1-3)Gal(b1-4)GlcNAc(b1-3)Gal(b1-4)GlcNAc(b1-3)Gal(b1-4)GlcNAc(b1-3)Gal(b1-4)GlcNAc(b1-2)Man(a1-6)]Man(b1-4)GlcNAc(b1-4)GlcNAc
# Method in brief: as §1
# [20] = target: Gal(b1-4)GlcNAc(b1-6)Gal(b1-4)GlcNAc
# Method in brief: as §1
# [21] = target: Gal6S(b1-3)GlcNAc
# Method in brief: as §1
# [22] = target: GalNAc(b1-4)GlcNAc
# Method in brief: as §1
# [23] = target: GalNAc(b1-4)GlcNAc(b1-2)Man
# Method in brief: as §1
# [24] = target: GalNAc(b1-4)GlcNAc(b1-3)GalNAc(b1-4)GlcNAc
# Method in brief: as §1
# [25] = target: GalNAc4S6S(b1-4)GlcNAc
# Method in brief: as §1
# [26] = target: Glc(a1-4)Glc(a1-4)Glc(a1-4)Glc
# Method in brief: as §1
# [27] = target: Glc(a1-6)Glc(a1-6)Glc(a1-6)Glc
# Method in brief: as §1
# [28] = target: Glc(b1-6)Glc
# Method in brief: as §1
# [29] = target: GlcNAc(a1-4)Gal(b1-4)GalNAc
# Method in brief: as §1
# [30] = target: GlcNAc(a1-4)Gal(b1-4)GlcNAc
# Method in brief: as §1
binder,measurement,setting,value
B1,glycan array binding signal (z-score),[1],-0.318
same,glycan array binding signal (z-score),[2],-0.327
same,glycan array binding signal (z-score),[3],-0.558
same,glycan array binding signal (z-score),[4],0.048
same,glycan array binding signal (z-score),[5],2.91
same,glycan array binding signal (z-score),[6],-0.411
same,glycan array binding signal (z-score),[7],-0.132
same,glycan array binding signal (z-score),[8],-0.077
same,glycan array binding signal (z-score),[9],-0.278
same,glycan array binding signal (z-score),[10],0.105
same,glycan array binding signal (z-score),[11],-0.472
same,glycan array binding signal (z-score),[12],0.524
same,glycan array binding signal (z-score),[13],1.27
same,glycan array binding signal (z-score),[14],-0.438
same,glycan array binding signal (z-score),[15],0.215
same,glycan array binding signal (z-score),[16],0.004
same,glycan array binding signal (z-score),[17],-0.448
same,glycan array binding signal (z-score),[18],-0.198
same,glycan array binding signal (z-score),[19],10.7
same,glycan array binding signal (z-score),[20],-0.112
same,glycan array binding signal (z-score),[21],1.34
same,glycan array binding signal (z-score),[22],-0.367
same,glycan array binding signal (z-score),[23],0.357
same,glycan array binding signal (z-score),[24],-0.197
same,glycan array binding signal (z-score),[25],1.48
same,glycan array binding signal (z-score),[26],0.634
same,glycan array binding signal (z-score),[27],0.853
same,glycan array binding signal (z-score),[28],-0.442
same,glycan array binding signal (z-score),[29],0.088
same,glycan array binding signal (z-score),[30],3.49
